# PubChem BioAssay (NCI)
# About 83,000 compounds went through this panel and 20% of them were active in at least one assay; those are over-represented in the sample as a whole.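 Compound tested at a single concentration for 48 hours in 96-well plates; a percent growth value below 10 was scored as active.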 Unmarked numbers belong to inactive results. The source made the active and inactive calls.
# System: IGROV1 ovarian
# Assay: NCI-60 one-dose screen, 48 h (100 = growth as untreated, 0 = no growth, -100 = all killed)
# Details: 10 µM unless noted
row,SMILES,growth
1,O=C(O)Cn1ccc2ccccc21,-6.06% (active)
2,Cc1ccc2nc(CN(CCN(Cc3nc4ccc(C)cc4[nH]3)Cc3nc4ccc(C)cc4[nH]3)Cc3nc4ccc(C)cc4[nH]3)[nH]c2c1,-95.2% (active)
3,CO[C@@]12[C@@H]3NC3CN1C1=C(C(=O)C(N)=C(C)C1=O)[C@@H]2COC(N)=O (stereo not given in full),33.1%
4,COCCn1c(Nc2ccc(C(=O)NO)cc2)nc2ccccc21,57.5%
5,N#Cc1c(NN)n(C2OC(CO)C(O)C2O)c2ncnc(N)c12 (stereo not given),-65.7% (active)
6,CCCCCNCCCCCNc1cc(OC)cc2cccnc12,98.3%
7,Cc1cc(O)ccc1C1=NN(c2ccc(S(N)(=O)=O)cc2)C(=O)CC1,-9.76% (active)
8,CC(=O)OC1Oc2cc(C)c(C)cc2-c2oc(=O)c(-c3ccc(F)cc3)cc21 (stereo not given),54.4%
9,CCCCCCCCCCCCCCCC1=NCC[N+]1(CCO)CCO,-16% (active)
10,CCOC(=O)C(=CNc1ccccc1Cl)C(=O)OCC,91.1%
11,O=[N+]([O-])c1cc(F)c2cccnc2c1O,3.74% (active)
12,O=C1C=CC(=O)N1CO,109%
13,COc1ccc(C2C=C(c3ccc(Cl)cc3)N=C3SC=CN32)cc1 (stereo not given),113%
14,CCCCCc1c(C)[nH]c(/C=C2\N=C(c3ccc[nH]3)C=C2CC)c1C,-63.3% (active)
15,COc1ccc(CCN2COc3c([C@@H](C)CCC=C(C)C)ccc(C)c3C2)cc1OC,68.3%
16,Cc1nc([C@H]2CC[C@H]3[C@@H]4CCC5=CC(=O)CC[C@]5(C)[C@H]4CC[C@]23C)cs1,109%
17,CC(=O)OC1Oc2ccccc2-c2oc3nc(=N)n(C)c-3cc21 (stereo not given),102%
18,Cn1c(=O)c2c3c(oc2c2ccccc21)C(=O)c1ccccc1C3=O,68.7%
19,CN(CCO)c1ccc(N2Cc3ccccc3OC3=C2C(=O)c2c(O)ccc(O)c2C3=O)cn1,-72.7% (active)

row,SMILES,growth
1,Fc1ccc(-c2nnc(N3CCOCC3)c3ccccc23)cc1,104%
2,CC(=O)[C@@]1(O)[C@H](C)C[C@H]2[C@@H]3C=C(C)C4=Cc5c(cnn5-c5ccccc5)C[C@]4(C)[C@H]3[C@@H](O)C[C@@]21C,-16.8% (active)
3,N#Cc1c(N)n(C2OC(CO)C(O)C2O)c2ncnc(N)c12 (stereo not given),-63% (active)
4,CCCCCCCCCCCCCCCCCC1=NC(C)(C)CN1C(C)(C)CO,-83.8% (active)
5,CC(=O)OC1Oc2cc(C)c(C)cc2-c2oc(=O)c(-c3cc4ccccc4oc3=O)cc21 (stereo not given),73.8%
6,SCc1ccc(CS)cc1,105%
7,CC1=C(C(=O)Nc2ccc(F)cc2)C(c2ccccc2)C2=C(CC(C)(C)CC2=O)N1 (stereo not given),84.3%
8,O=C(C(=O)c1cccnc1)c1cccnc1,31%
9,Clc1ccc2c(c1)-n1cccc1C(c1ccc3ccccc3c1)=NC2,61.4%
10,F,53.5% [6.87 mM]
11,COc1cccc(OCC(O)CN2CCN(c3ccccc3)CC2)c1 (stereo not given),107%
12,CSCCC1NC(=O)C(C(C)=Nc2ccccc2)=C1O (stereo not given),103%
13,CC(OC(=O)Nc1cccc(Cl)c1)C(=O)O (stereo not given),104%
14,C1=C\CCCCN2CC[C@H]3[C@H](CCCC/C=C\CCCN4C[C@@H](CCCCC/1)C[C@@H]3C4)C2,-11.3% (active)
15,CCOc1c(C#N)c2c(N)ncnc2n1C1OC(CO)C(O)C1O (stereo not given),-57.7% (active)
16,COc1cc(/C=C/c2ccc3c(Br)cc(Br)c(O)c3n2)ccc1O,-44.8% (active)
17,Cc1ccc(O)c(Cc2ccccc2)c1,132%
18,c1ccc2c(c1)cnc1ccccc12,121%
19,O=C(Nc1ccc(Oc2ccc(NC(=O)Nc3ccccc3Cl)cc2)cc1)Nc1ccccc1Cl,-62.3% (active)

# System: OVCAR-3 ovarian
# Assay: as above
# Details: 10 µM unless noted
row,SMILES,growth
1,O=C(O)Cn1ccc2ccccc21,104%
2,Cc1ccc2nc(CN(CCN(Cc3nc4ccc(C)cc4[nH]3)Cc3nc4ccc(C)cc4[nH]3)Cc3nc4ccc(C)cc4[nH]3)[nH]c2c1,-94.4% (active)
3,COCCn1c(Nc2ccc(C(=O)NO)cc2)nc2ccccc21,83.5%
4,N#Cc1c(NN)n(C2OC(CO)C(O)C2O)c2ncnc(N)c12 (stereo not given),-42.3% (active)
5,CCCCCNCCCCCNc1cc(OC)cc2cccnc12,75.6%
6,CCCCCCCCCCCCCCCC1=NCC[N+]1(CCO)CCO,86.6%
7,Nc1cc2nc3ccccc3oc-2cc1=O,10.1%
8,O=[N+]([O-])c1cc(F)c2cccnc2c1O,111%
9,O=C1C=CC(=O)N1CO,113%
10,COc1ccc(C2C=C(c3ccc(Cl)cc3)N=C3SC=CN32)cc1 (stereo not given),132%
11,CCCCCc1c(C)[nH]c(/C=C2\N=C(c3ccc[nH]3)C=C2CC)c1C,-97.5% (active)
12,COc1ccc(CCN2COc3c([C@@H](C)CCC=C(C)C)ccc(C)c3C2)cc1OC,30.2%
13,Cc1nc([C@H]2CC[C@H]3[C@@H]4CCC5=CC(=O)CC[C@]5(C)[C@H]4CC[C@]23C)cs1,95.9%
14,Cn1c(=O)c2c3c(oc2c2ccccc21)C(=O)c1ccccc1C3=O,21.6%
15,CN(CCO)c1ccc(N2Cc3ccccc3OC3=C2C(=O)c2c(O)ccc(O)c2C3=O)cn1,-99.7% (active)
16,Fc1ccc(-c2nnc(N3CCOCC3)c3ccccc23)cc1,109%

row,SMILES,growth
1,CC(=O)[C@@]1(O)[C@H](C)C[C@H]2[C@@H]3C=C(C)C4=Cc5c(cnn5-c5ccccc5)C[C@]4(C)[C@H]3[C@@H](O)C[C@@]21C,8.02% (active)
2,N#Cc1c(N)n(C2OC(CO)C(O)C2O)c2ncnc(N)c12 (stereo not given),-62.1% (active)
3,CCCCCCCCCCCCCCCCCC1=NC(C)(C)CN1C(C)(C)CO,-1.05% (active)
4,SCc1ccc(CS)cc1,115%
5,CC1=C(C(=O)Nc2ccc(F)cc2)C(c2ccccc2)C2=C(CC(C)(C)CC2=O)N1 (stereo not given),70%
6,O=C(C(=O)c1cccnc1)c1cccnc1,87.7%
7,Clc1ccc2c(c1)-n1cccc1C(c1ccc3ccccc3c1)=NC2,86.1%
8,F,71.5% [6.87 mM]
9,COc1cccc(OCC(O)CN2CCN(c3ccccc3)CC2)c1 (stereo not given),112%
10,CSCCC1NC(=O)C(C(C)=Nc2ccccc2)=C1O (stereo not given),117%
11,CC(OC(=O)Nc1cccc(Cl)c1)C(=O)O (stereo not given),96.3%
12,C1=C\CCCCN2CC[C@H]3[C@H](CCCC/C=C\CCCN4C[C@@H](CCCCC/1)C[C@@H]3C4)C2,49.1%
13,CCOc1c(C#N)c2c(N)ncnc2n1C1OC(CO)C(O)C1O (stereo not given),-41.4% (active)
14,COc1cc(/C=C/c2ccc3c(Br)cc(Br)c(O)c3n2)ccc1O,1.97% (active)
15,Cc1ccc(O)c(Cc2ccccc2)c1,100%
16,O=C(Nc1ccc(Oc2ccc(NC(=O)Nc3ccccc3Cl)cc2)cc1)Nc1ccccc1Cl,-38.3% (active)
